Source: PubChem (National Center for Advancing Translational Sciences (NCATS))
KB-3-1 cytotox = qHTS assay for MDR1-selective chemotherapeutics: Primary screen using the parental adenocarcinoma cell KB-3-1; KB-3-1 viability, CellTiter-Glo ATP luminescence, 72 h; Potency, µM (highest dose often 46.1 µM), actives largely listed as cytotoxic; 400,000 tested, 1.4% active; AID 1347075, 2019; further: potency means the concentration at half of the fitted maximal effect; on the % scale 0 is the no-effect control and ±100 the full control effect; nearly all actives have a fitted effect of over 60% in size
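Here the drug-naive KB-3-1 line serves as comparator for MDR sub-line selectivity; cells received compound titrations, 72 h at 37 °C, then CellTiter-Glo readout.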
SW480 rereplic = A quantitative high throughput screen for small molecules that induce DNA re-replication in SW480 colon adenocarcinoma cells; SW480 DNA re-replication, Hoechst DNA content imaging, 48 h; Potency, µM (titrated, usually from 46.1 µM), for the others: at the top dose re-replication activation, usual class: activators; 340,000 tested, 1.8% active; AID 624297, 2012; further: potency means the concentration at half of the fitted maximal effect; % of control where 0% means no effect; nearly all actives have a fitted effect of over 55% in size
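250 cells/well; 23 nL cpd via pin tool; 48 hr, 37 C, 5% CO2; Hoechst 40 min; imager read of total nuclear intensity, ex 405/em 500-530 nm.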
KB-V1 MDR tox = qHTS assay for MDR1-selective chemotherapeutics: Primary screen using the drug-selected MDR subline cells KB-V1 | KB-V1 MDR cells viability, CellTiter-Glo, 72 h | Potency, µM (series often up to 46.1 µM), usual class: cytotoxic | AID 1347076, 2019 | 400,000 tested, 3.4% active; further: potency means the concentration at half of the fitted maximal effect; on the % scale 0 is the no-effect control and ±100 the full control effect; nearly all actives have a fitted effect of over 60% in size
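Potencies derive from concentration-effect curves fitted to normalized luminescence (CellTiter-Glo) of KB-V1 cells treated for 72 h at 37 degrees C in phenol-red-free DMEM containing 10% FBS.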
S-ASM inh = Inhibitors of Secretory Acid Sphingomyelinase (S-ASM): qHTS; Sphingomyelin phosphodiesterase (Homo sapiens), P17405; placental ASM, HMU-PC fluorogenic substrate, 60 min; Potency, µM (highest dose often 57.5 µM), without a hit: at the top dose activity change, negative = inhibition, usual class: inhibitors; 340,000 tested, 0.006% active; AID 504937, 2011; further: potency means the concentration at half of the fitted maximal effect
Target sequence (P17405 47-631 limits assumed): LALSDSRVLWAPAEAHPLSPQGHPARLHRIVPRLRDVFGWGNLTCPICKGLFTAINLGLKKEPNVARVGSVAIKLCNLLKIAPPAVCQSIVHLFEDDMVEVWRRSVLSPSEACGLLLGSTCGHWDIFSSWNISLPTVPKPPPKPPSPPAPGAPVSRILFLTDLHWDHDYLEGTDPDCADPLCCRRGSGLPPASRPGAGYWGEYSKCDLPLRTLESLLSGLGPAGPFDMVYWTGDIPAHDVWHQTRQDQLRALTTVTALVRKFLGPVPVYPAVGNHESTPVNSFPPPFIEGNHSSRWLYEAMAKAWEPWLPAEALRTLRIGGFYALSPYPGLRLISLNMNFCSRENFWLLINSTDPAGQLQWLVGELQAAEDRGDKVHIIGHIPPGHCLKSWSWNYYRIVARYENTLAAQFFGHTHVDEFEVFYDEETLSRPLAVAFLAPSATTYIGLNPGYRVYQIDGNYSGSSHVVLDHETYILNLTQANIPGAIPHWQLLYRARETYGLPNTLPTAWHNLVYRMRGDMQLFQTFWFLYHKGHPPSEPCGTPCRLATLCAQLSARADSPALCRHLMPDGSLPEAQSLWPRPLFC
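Human placenta-derived ASM enzyme was preincubated with compound for 10 minutes at room temperature, then given fluorogenic substrate HMU-PC0 (9 uM final) for 60 minutes at 37 °C; a pH 10 stop preceded fluorescence reading at Ex 386/Em 447 nm.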
Giardia killer = Small Molecules that selectively kill Giardia lamblia: qHTS | activity change, % at 7.66 µM, hits read low | 340,000 tested, 0.15% active | Giardia lamblia trophozoite viability; in the data active means activity change below about -80%; inconclusive means between about -30% and that limit;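 further: parasites exposed to compound for two days anaerobically before the ATP read; on the % scale 0 is the no-effect control and ±100 the full control effect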
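Anaerobic 48 hrs incubation at 37 deg C of 100 trophozoites/well with test compounds; ATPLite 1-Step luminescence, 15-30 min RT, reports cellular ATP as viability.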
MCF10A rerep = A quantitative high throughput screen for small molecules that induce DNA re-replication in MCF 10a normal breast cells; MCF 10A DNA re-replication, Hoechst nuclear intensity, 48 h; Potency, µM (series often up to 46.1 µM), inactives show top-dose activity, positive = re-replication, actives largely listed as activators; 350,000 tested, 2.9% active; AID 624296, 2012; further: potency means the concentration at half of the fitted maximal effect; % of control where 0% means no effect; nearly all actives have a fitted effect of over 50% in size
* hit, by the source's call; i = inactive; u = inconclusive; x = no result given; [ ] = dose if it differs, or a comment. A selection: hits, their analogues and other compounds. The true share with any hit is near 6.9%. Unless noted, the call rests on the fitted dose curve; in most records, active means well fitted curve in the direction sought with a large enough effect; inconclusive means small, poorly fitted or top-dose-only effect, or another doubt; inactive means no such curve, though single readings can be large; an effect the other way counts as inactive or inconclusive.

SMILES	KB-3-1 cytotox	SW480 rereplic	KB-V1 MDR tox	S-ASM inh	Giardia killer	MCF10A rerep
COc1ccccc1-n1ccnc(SCC(=O)NCCc2ccccc2)c1=O	i	-3%	i	x	-8	4%
Cc1ccccc1NC(=O)c1cccc(Cn2cc(Br)c([N+](=O)[O-])n2)c1	i	1%	i	-3%	-15	3%
CC1CCN(c2ncnc3c2cnn3Cc2ccc(Cl)cc2)CC1	i	3%	u	-4%	-7	23%
COc1ccccc1CNC(=O)C1CCN(c2nc3ccc(Cl)cc3[nH]2)CC1	i	x	i	x	x	x
O=C1C(Cl)=C(Nc2ccc3cn[nH]c3c2)C(=O)c2ccccc21	u	2.3µM*	u	-3%	-1	0.58µM*
O=C(O)CCCc1ccc2c(c1)CCc1ccccc1-2	2.9µM*	-4%	2.1µM*	1%	-11	-5%
Cc1ccc2cc(C#N)c(NCCNC(=O)C3CCC3)nc2c1C	u	u	15µM*	294%	30	u
CCNC(=S)NNC(=O)c1cc(-c2cccc(C)c2)nc2ccccc12	u	-9%	u	-3%	-17	2%
CC(C)Cn1cc(C(=O)NCCCN2CCC(C)CC2)c2c3ccccc3n(C)c2c1=O	i	-4%	i	1%	8	0%
CN(C)C(=O)COc1ccccc1C(=O)OCC(=O)Nc1ccc(Oc2ccc(Br)cc2)cc1	i	x	i	x	x	x
Cc1ccc(S(=O)(=O)Nc2ccccc2CNc2ccccn2)cc1	u	-3%	21µM*	2%	-8	1%
CC(C)CCNC(=O)C1CCC(=O)N1CCc1ccccc1 (centres undefined)	i	9%	i	3%	2	0%
CC(O)CNc1ccc(-c2nn(C)c(=O)c3ccccc23)cc1[N+](=O)[O-] (centres undefined)	9.2µM*	-4%	6.5µM*	-5%	6	4%
Cc1c2ccccc2c(C)c2c1ccc1ccccc12	i	1.8µM*	i	185%	12	u
Cc1ccc2ncc(C)c(C)c2c1	i	x	i	x	x	x
CCOC(=O)c1cnc2c(c(C)nn2C)c1Oc1ccc(Cl)cc1	u	2%	3.3µM*	-24%	-11	16%
Cc1cc(/C=N/n2cnnc2)c(C)n1-c1ccc(OCc2ccc(Cl)cc2)cc1	8.2µM*	2%	3.7µM*	-15%	8	u
Oc1c(CN2CCOCC2)cc(CN2CCOCC2)c(O)c1O	i	-2%	i	-2%	5	1%
CN1CCN(CC(O)COC(c2ccc(Cl)cc2)c2ccc(Cl)cc2)CC1 (centres undefined)	i	19%	i	-5%	-16	21µM*
Cc1cc(C2(c3ccc(O)c(C)c3)OC(=O)c3ccccc32)ccc1O	i	u	i	-2%	27	u
Cc1cccc(C)c1N1CCN(C(c2ccnc3ccccc23)c2nnnn2-c2ccc3c(c2)OCCO3)CC1 (centres undefined)	21µM*	x	18µM*	x	x	x
CCOC(=O)c1c(NC(=O)c2ccc(OC)cc2)sc2c1CCCCC2	i	x	i	x	x	x
CN(C1=C(N2CCOCC2)C(=O)c2ccccc2C1=O)c1ccccc1	i	6%	12µM*	-7%	-12	10%
COc1cc2ccccc2cc1C(=O)Nc1ccc(Cc2ccncc2)cc1	18µM*	18µM*	9.2µM*	-2%	8	21µM*
CC(C)CC(=O)N1CCN(S(=O)(=O)c2ccc3ccccc3c2)CC1	u	4%	7.3µM*	-1%	-20	6%
SMILES	KB-3-1 cytotox	SW480 rereplic	KB-V1 MDR tox	S-ASM inh	Giardia killer	MCF10A rerep
CCc1ccc(-c2nc3c(=O)n(C)c(=O)nc-3n(CC)n2)cc1	u	x	u	x	-91*	x
Cn1c(-c2cccc(F)c2)nc2c1c(=O)[nH]c(=O)n2Cc1ccccc1	i	-24%	i	-16%	2	2%
O=C(N/N=C/c1ccccc1[N+](=O)[O-])c1ccc(CN2CCOCC2)cc1	i	-3%	i	6%	-21	6%
O=C(Nc1ccc(F)c(F)c1)C1CCN(S(=O)(=O)c2cccs2)CC1	i	4%	16µM*	-2%	-9	12%
COc1cc(OC)cc(C(=O)NCC(=O)Nc2ccc(C)c(Cl)c2)c1	i	-1%	i	-14%	-1	16%
Cc1cccc(N2C(=O)CSC23C(=O)N(CC(=O)NCc2ccccc2Cl)c2ccccc23)c1 (centres undefined)	i	x	i	x	x	x
Cc1ccc(-c2cccc(C(=O)NCc3ccccc3)n2)c2ccccc12	u	16µM*	u	-9%	-6	u
CC(=O)Nc1ccc(/C=C/c2ccccn2)cc1	u	x	i	x	x	x
O=C(CCCCl)Oc1ccc2cc(-c3ccc4ccccc4n3)c(=O)oc2c1	i	2.1µM*	i	405%	-11	6.5µM*
Cc1nc(NC(=O)CSc2ccc(-c3nc4ccccc4[nH]3)cn2)sc1C	i	5%	i	3%	-12	18µM*
CCc1ccc(S(=O)(=O)c2nnn3c2nc(NC(C)C)c2cc(Cl)ccc23)cc1	i	x	i	x	x	x
CCOCCCNc1nc2nc3ccc(C)cn3c(=O)c2cc1C(=O)NCC1CCCO1 (centres undefined)	i	9.2µM*	i	i	3	10µM*
Cc1ccc(C(=O)Nc2nc(C(N)Cc3ccc(C(F)(F)F)cc3)cs2)cc1 (centres undefined)	i	x	i	x	x	x
Cc1ccc(-n2sc3ccccc3c2=O)cc1S(=O)(=O)N1CCCCC1	u	u	u	-9%	-9	16µM*
O=C(c1ccc(Cl)cc1)c1cc([N+](=O)[O-])ccc1N1CCOCC1	u	0.65µM*	1.8µM*	-13%	-24	u
Cc1ccc(C)c(S(=O)(=O)c2nnn3c2nc(Nc2ccc(C)c(C)c2)c2ccccc23)c1	i	x	u	x	x	x
Cc1ccc(C)c(NC(=O)C(Sc2nc3ccc(C)cc3[nH]2)c2ccccc2)c1 (centres undefined)	i	u	i	-1%	-18	21µM*
